According to PubChem BioAssay AID1159606 (Sanford-Burnham Center for Chemical Genomics, 2016):
Out of some 360,000 compounds screened, about 7,300 (2%) were called active. Cut-off read from the data, not from the text of the source: active = inhibition above about 50%; inactive = the rest. For the sample, actives were picked, then their nearest neighbours and some compounds at random.

assay: inhibitors of TWEAK-Fn14 signaling, primary screen, luciferase reporter cells, uHTS (AID 1159606); conditions: TWEAK-stimulated Fn14 reporter cells, luciferase luminescence, 8 h; at 10 µM; stronger effect = higher value

inhibition, inactive:
COc1ccccc1CN1CCNC(=O)C1CC(=O)N(C)CC1CCOCC1 (stereo not drawn) 1.59%, O=C(CN1CCN(S(=O)(=O)c2ccc(Br)cc2)CC1)Nc1ccccc1C(=O)c1ccccc1 -6.36%, Cn1c(=O)c2c(nc(SCCNS(=O)(=O)c3ccccc3)n2C)n(C)c1=O 3.41%, N#Cc1ccccc1Sc1ccccc1C(=O)OCC(=O)NC1CCCCC1 1.09%, COc1ccc(Cl)cc1C=CC=NNC(=O)c1ccncc1 -16.2%, CCOc1ccc(Cn2c(SCCCCC#N)nc3c2c(=O)n(C)c(=O)n3C)cc1OCC -21.4%, C#CCNc1ccc(C(=O)OCC)cc1 -3.49%, CC(C)C[C@H]1CNC(=O)C(=O)N1C[C@@H]1CCCN1C[C@H](Cc1ccccc1)N1C[C@H](CC(C)C)N(CC2CCCCCC2)C(=O)C1=O 5.6%, COc1ccc(C(O)c2nc(-c3ccc(OC)nc3)cs2)cc1 (stereo not drawn) -2.94%, Cc1ccc(NC(=O)CC2S/C(=N/N=C3\CCCc4ccccc43)NC2=O)cc1 (stereo not drawn) 11.1%, CCOC(=O)c1c(N=CN(C)C)c(C#N)c2n1CCCC2 -13.8%, CCOc1ccc(C(=O)Nc2ccc(CN3CCOCC3)cc2)cc1Cl -17.1%, CCOCCCN(C)C1CCN(C(=O)c2oc3ccccc3c2NC(=O)Cc2cccc([N+](=O)[O-])c2)CC1 -1.52%, Nc1nc(SCC(=O)N2CCN(S(=O)(=O)c3ccc(Cl)cc3)CC2)n[nH]1 4.55%, COC(=O)CC1=NN(c2ccccc2)C(=O)C1 -14.8%, CC(=O)N(Cc1cc(=O)[nH]c2ccccc12)c1ccc(C)cc1C 4.2%, Cc1nn(-c2ccccc2)c(C)c1NC(=O)CCl 6.77%, CCn1c(Cc2ccc(OC)cc2)nnc1SCC(=O)Nc1ccc(N2CCOCC2)cc1 4.78%, COc1cc(NC(=S)N2CCCC(C)C2)c(OC)cc1Cl (stereo not drawn) 12.8%, CC(=O)c1cnn(-c2cc(Oc3ccc(F)cc3)ncn2)c1C 8.07%, CCOC(=O)c1cc(C)sc1NC(=O)C1CCC1 13.5%, COc1ccc(CCNC(=O)c2c(C)nn(-c3ccccc3)c2Cl)cc1 -12.5%, COc1ccc(-c2[nH]ncc2/C=N/NC(=O)c2cc(Br)ccc2O)c(OC)c1 1.37%, CCOC(=O)[C@H]1[C@H]2COc3ccc(C)cc3[C@@H]2N2C(=O)CN(Cc3ccc(F)cc3)C(=O)[C@@]12C -5.2%, CCOC(=O)c1c(C)oc2cc(Sc3ccccc3)c(O)c(O)c12 -4.97%, CC(C)C(NC(=O)C1CCC(C(C)(C)C)CC1)C(=O)NCCCN1CCCCC1 (stereo not drawn) -11.2%, CC(C)NC(=O)N1Cc2cc(C(=O)NCC(F)(F)F)nc(-c3cccc(-c4cc5ccccc5o4)c3)c2[C@@H]1CCO 37.6%, FC(F)(F)c1ccccc1Cc1c(-c2ccccc2)nc2c3ccccc3ccn12 8.37%, CC(=O)Nc1ccc(NS(=O)(=O)c2ccc3c(c2)NC(=O)CC(=O)N3)cc1 10.3%, CCCCN(CC)C(=O)C1CCCN(S(=O)(=O)c2cccc3nsnc23)C1 (stereo not drawn) -6.36%, COc1cc(NC(=O)COC(=O)CSc2ccc3ccccc3c2)c(C)cc1[N+](=O)[O-] 2.69%, COC(=O)c1cc(Oc2ccc(S(=O)(=O)N3CCOCC3)cc2[N+](=O)[O-])cc(C(=O)OC)c1 3.34%, Cc1ccc(-c2c[n+](=O)c3c(n2[O-])CCC3)cc1 -2.42%, Cc1ccc(-n2c(SCC(=O)NCc3ccc4c(c3)OCO4)nnc2-c2cccnc2)c(C)c1 -9.21%, CCCCNC(=O)C[C@@H]1C[C@@]2(C(=O)OCC)CCC=C2N(Cc2ccco2)C1=O 11%, Cc1cccc(NC(=O)C2CC(=O)OC23CCCC3)c1 (stereo not drawn) 14.4%, COC(=O)C(Cc1c[nH]c2ccccc12)NC(=O)CCNC(=O)c1ccco1 (stereo not drawn) -24.2%, Cn1c(=O)c2c(nc(Br)n2CCSc2nc3ccccc3o2)n(C)c1=O 7.06%, CNC(=O)NCCN1CCCC1=O -16.3%, Cc1nn(-c2ccccc2)c(=O)c2noc(C)c12 2.03%, Cc1ccc(-c2nc3c(Cl)cc(C(F)(F)F)cn3c2Cc2cccc(Cl)c2)cc1 25.6%, Cc1nc(SCC(=O)c2ccccc2)c([N+](=O)[O-])[nH]1 9.51%, Cc1cccc(NC(=O)CCN2CC(C)CC(C)C2)c1 (stereo not drawn) -9.11%, COc1cccc(CC2(CO)CCCN(CC3=Cc4cc(OC)ccc4OC3)C2)c1 (stereo not drawn) 37.8%, CCCCN1Cc2c(nc3cc(-c4ccccc4)[nH]n3c2=O)C1=O 1.25%, O=C(/C=C/c1cn(-c2ccccc2)nc1-c1ccc2c(c1)OCCO2)NCCCN1CCOCC1 -1.36%, C=CCn1c(=S)[nH]c2scc(-c3ccco3)c2c1=O 2.15%

inhibition, active:
Cc1ccc(-n2c(SCC(=O)N3CCC(C(=O)O)CC3)nc3ccccc3c2=O)cc1C 58.6%, N#CCSc1nc(-c2ccccc2)nc2ccc(F)cc12 85.4%, COc1ccc(-c2nn(C)c(=O)c3ccccc23)cc1NC(=O)COc1ccccc1 71.2%, O=[N+]([O-])c1ccc(F)cc1Oc1nc(-c2cccnc2)nc2ccccc12 55.1%, CC(C)(C)c1ccc(Oc2ccc(N)cc2)cc1 99%, Cc1ccc(C)c(N2CCN(C(=O)CCCCCn3c(=S)[nH]c4ccc(N5CCOCC5)cc4c3=O)CC2)c1 88.1%, COc1cc(NC(=O)c2ccccc2NS(=O)(=O)c2ccc(Cl)s2)cc(OC)c1 72.6%, c1ccc(-n2ncc3c(N4CCCC4)ncnc32)cc1 62.5%, O=C(NNc1ccccc1Cl)C(O)(c1cccc(C(F)(F)F)c1)c1cccc(C(F)(F)F)c1 74.5%, COc1ccc(CCNc2cc(N3CCN(C(=O)c4ccccc4OC)CC3)ccc2[N+](=O)[O-])cc1OC 94.3%, Cc1cccc(N2CCN(C(=O)CCS(=O)(=O)c3ccc4c(c3)NC(=O)C(C)S4)CC2)c1C (stereo not drawn) 50.6%
